# Assay outcomes (PubChem BioAssay)
# A selection: hits, their analogues and other compounds. The true share with any hit is near 1.7%.
# GLP1R inv ag: inverse agonists of human GLP-1 receptor. 410,000 compounds, 1.6% hits. P43220. HEK293 GLP-1R CRE-luciferase, luminescence, 24 h; GLP-1R form is constitutively active. AID 624417. Potency, µM (highest dose often 38.3 µM), without a hit: at the highest dose activity change, negative = inhibition, actives largely listed as inhibitors; note: % is set by controls: 0 for no effect and ±100 for the full control effect; nearly all actives have a fitted effect of over 55% in size
#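 Luminescence readout: a drop in cAMP-driven luciferase signal flags inverse agonism at a constitutively active GLP-1R stably expressed in HEK293. Compound exposure lasted 24 hr at 37 deg C, 5% CO2.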
# GLP-1R agonist: activates the human GLP-1 receptor; Potency, µM (highest dose often 45.6 µM), for inactives: at the top dose activation, hits mostly activators; P43220; 380,000 compounds, 0.007% hits; HEK293 GLP-1R CRE-luciferase, luminescence, 4-6 h; cells express a hypersensitive GLP-1R form; note: % of control where 0% means no effect
# GLP1R cytotox: cytotoxicity counter-screen for GLP-1 receptor inverse agonists | HEK293 cAMP-luciferase reporter cells, luminescence, 24 h | AID 624418 | 410,000 compounds, 0.13% hits | Potency, µM (series often up to 38.3 µM), for inactives: top-dose activity change, negative = inhibition, actives largely listed as inhibitors;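 note: loss of luciferase light is scored as toxicity; % is set by controls: 0 for no effect and ±100 for the full control effect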
#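 1536-well qHTS counterscreen of the MLSMR; 200 cells/uL, 12 h pre-incubation, 23 nL cpd, 24 h at 37 deg C 5% CO2, luciferase detection reagent, 12 min RT, luminescence. Inhibition = undesired.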
# PTHR1 agonist: agonists of human PTHR1 parathyroid hormone receptor; Q03431; HEK293 GP2 PTHR1 cells, GloSensor cAMP luminescence, 1 h; Potency, µM (doses to about 115 µM), for the others: at the highest dose activation, usual class: activators; 410,000 compounds, 0.075% hits; AID 743266; note: nearly all actives have a fitted effect of over 55% in size
# Target sequence (Q03431 whole entry, looked up): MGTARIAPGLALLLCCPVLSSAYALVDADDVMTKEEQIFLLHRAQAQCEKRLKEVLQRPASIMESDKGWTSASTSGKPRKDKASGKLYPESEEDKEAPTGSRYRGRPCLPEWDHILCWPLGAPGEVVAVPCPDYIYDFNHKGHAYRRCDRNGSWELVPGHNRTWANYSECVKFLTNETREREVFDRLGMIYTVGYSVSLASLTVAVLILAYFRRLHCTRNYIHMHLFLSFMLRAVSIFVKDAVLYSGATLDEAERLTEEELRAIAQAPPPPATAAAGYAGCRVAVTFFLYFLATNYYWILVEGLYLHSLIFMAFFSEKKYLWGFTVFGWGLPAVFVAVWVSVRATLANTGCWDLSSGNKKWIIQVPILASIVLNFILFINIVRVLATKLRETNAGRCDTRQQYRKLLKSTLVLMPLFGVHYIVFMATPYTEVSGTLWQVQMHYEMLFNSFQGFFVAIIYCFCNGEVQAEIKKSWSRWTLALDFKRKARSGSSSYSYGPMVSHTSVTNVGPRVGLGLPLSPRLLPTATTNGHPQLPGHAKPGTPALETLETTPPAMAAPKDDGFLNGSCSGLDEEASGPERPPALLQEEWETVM
#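 HEK-293-derived GP2 cells expressing PTHR1 and a GloSensor cAMP reporter, 3,000/well, plated overnight, given luciferin plus IBMX (each 0.5 mM as added) for 1 h at 37 °C, then compound for 1 h at 37 °C. Luminescence was read after 15 min at room temperature.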
# The depositor's hits bear a star; i = inactive; ? = inconclusive; nt = not tested or not shown; [ ] = remark or other dose. Calls come from the whole dose curve; as a rule, active = well fitted curve in the direction sought with a large enough effect; inconclusive = small, poorly fitted or top-dose-only effect, or another doubt; inactive = no such curve, though single readings can be large; an effect the other way counts as inactive or inconclusive. Potency is the fitted concentration of half-maximal effect.
SMILES,GLP1R inv ag,GLP-1R agonist,GLP1R cytotox,PTHR1 agonist
CC(C)c1ccccc1NC(=O)C(Cc1c[nH]c2ccccc12)NC(=O)OC(C)(C)C (configuration not stated),?,nt,-12%,-47%
O=C(Nc1ccccc1-c1ccccc1)C12CC3CC(CC(C3)C1)C2,2µM*,2%,1%,-3%[57.5 µM]
CCCCOC(=O)c1ccc(NC(=O)c2cc3c(=O)n4cccc(C)c4nc3s2)cc1,13%,nt,2%,i
Cc1onc(-c2ccccc2Cl)c1C(=O)Nc1nnc(-c2ccc(Br)cc2)s1,10µM*,-7%,-18%,-75%
O=C1Nc2ccc([N+](=O)[O-])cc2OC1CCN1CCN(c2ccccc2)CC1 (configuration not stated),11µM*,0%,-22%,-51%
C=Cc1ccc(Cn2c(C(=O)O)c(CNCc3ccccc3)c3ccc(OC)cc32)cc1,?,nt,?,i
CCOC(=O)Cc1ccc(NC(=O)N2CCc3c(sc4c3CCCC4)C2c2ccc(F)cc2)cc1 (configuration not stated),4µM*,nt,0%,i
CC1=C(C(=O)Nc2ccc(Cl)cc2)C(c2ccccc2C)n2ncc(C(=O)Nc3ccc(C)cc3)c2N1 (configuration not stated),2.8µM*,nt,0%,-3%
COc1ccccc1NNC(=O)c1cc(C(C)(C)C)nn1Cc1ccccc1,?,11%,-15%,-13%
Cc1ccc(N=Nc2c(C)[nH]n(C(N)=S)c2=O)cc1C,0.5µM*,-4%,?,-77%
S=C(Nc1cccc(Br)c1)c1ccccc1,13µM*,4%,-6%,-31%
COc1ccc(C(=O)COC(=O)Cc2c[nH]c3ccccc23)c(OC)c1,?,9%,3%,-28%
CCCCNCCCOc1ccc(C)cc1Br,?,-8%,-26%,?
Cc1cccc(NC(=O)CSc2nc3ccccc3nc2N2CCC(C)CC2)c1,?,nt,-11%,i
c1ccc(CCNc2nc(-c3ccccc3)cs2)cc1,nt,12%,nt,nt
CC(C)CC(C(=O)Nc1oc(-c2ccccc2)c(-c2ccccc2)c1C#N)N1C(=O)c2ccccc2C1=O (configuration not stated),10µM*,-8%,-25%,-22%
Cc1ccc2nc(-c3ccccc3)cc(C(=O)N3CCc4ccccc4C3)c2c1,?,-8%,1%,-54%
CN1CCN(S(=O)(=O)c2ccc(NC(=O)Cc3cccs3)cc2)CC1,-30%,-13%,-13%,i
CCc1ccc2nc(N(CCN(CC)CC)C(=O)c3cccs3)sc2c1,?,nt,-10%,-5%
COc1ccc(NCC(O)Cn2c(C)c(C)c3ccccc32)cc1 (configuration not stated),?,14%,-8%,-28%
CCOC(=O)c1c(NC(=O)CSc2cn(CCNC(=O)c3ccccc3F)c3ccccc23)sc2c1CCC2,5%,4%,-10%,-30%
Cc1ccccc1CNC(=O)c1ccccc1NC(=O)c1nsc2ccccc12,6%,nt,9%,?
OCC1(Cc2cccc(Cl)c2)CCCN(Cc2ccc3cc(F)ccc3n2)C1 (configuration not stated),13µM*,19%,-4%,-13%
CCOC(=O)C1CCCN(C(=O)c2cc(OC)ccc2Br)CC1 (configuration not stated),5%,-1%,1%,i
COc1ccc(C2c3[nH]c4ccccc4c3CCN2Cc2ccoc2)c(F)c1 (configuration not stated),4.5µM*,-1%,9%,-10%
SMILES,GLP1R inv ag,GLP-1R agonist,GLP1R cytotox,PTHR1 agonist
O=C(CCl)Nc1cccc(-c2cnc3ccccc3n2)c1,8.9µM*,0%,?,-13%
COc1cc(SC)ccc1C(=O)N(CC(=O)Nc1ccccc1Br)Cc1ccco1,10µM*,16%,0%,-13%
Cc1nc2nc(SCC(=O)NCCCN3CCCC3)nn2c(C)c1Cc1ccccc1Cl,6.3µM*,0%,-21%,-18%
COc1cc(C(=O)N2CCc3c([nH]c4ccccc34)C2c2ccc(F)cc2)cc(OC)c1OC (configuration not stated),?,nt,0%,-17%
Nc1ccc(N)c([N+](=O)[O-])c1,nt,1%[96 µM],nt,nt
Cc1ccccc1N=C(NOCc1ccc(Cl)cc1Cl)c1nonc1N,0%,-5%,-12%,i
O=c1c2c(-c3cccs3)csc2ncn1-c1ccccc1,?,25%,21%,i
CSC(=S)N/N=C/c1ccc(N(C)C)cc1,-10%,3%,-21%,i
CCOc1cc(CNCCSc2nnnn2C)cc(Cl)c1OCc1ccc(Cl)cc1,?,nt,14%,-18%
CCN(CC)C1CCN(C(=O)c2cc(COc3ccccc3SC)on2)C1 (configuration not stated),7.1µM*,-1%,4%,i
CC(C)CN(CC(C)C)C(=S)NC1CCCCC1,?,2%,10µM*,i
CCOc1ccc(C(=O)Nc2c(C(=O)Nc3ccccc3F)oc3ccccc23)cc1OCC,-3%,0%,4%,-11%
O=C(Cc1cccs1)Nc1ccc(S(=O)(=O)N2CCCCC2)cc1,10µM*,7%,-26%,i
NC(=O)OC[C@H](O)COc1ccc(Cl)cc1,nt,-1%[19.8 µM],nt,nt
COc1cnc(-c2ccccc2)nc1Oc1cccc(C)c1C,11µM*,5%,17%,i
N#Cc1cc([N+](=O)[O-])cnc1Nc1ccccc1,48%,8.9µM*,7%,i
Cc1ccc(-c2cn(-c3cccc(Cl)c3)c(S(=O)(=O)CC(=O)Nc3cccc(C)c3)n2)cc1,8.9µM*,nt,-30%,i
S=C1NC2=C(CCC/C2=C\c2ccccc2)C(c2ccccc2)N1 (configuration not stated),3%,2%,-23%,i
CCn1c2ccccc2c2cc(CNCc3ccc(OC)cc3OC)ccc21,7.9µM*,1%,?,-5%
O=C(Nc1ccc2ccccc2c1)C(c1ccccc1)C1CCCC1 (configuration not stated),5µM*,-8%,2%,-20%
CCOc1ccc(C(C(=O)NC2CCCC2)N(Cc2ccccc2)C(=O)c2nsc(Cl)c2Cl)cc1 (configuration not stated),10µM*,-4%,3%,-18%
O=C(Nc1ccc2c(c1)OCCO2)c1cc2sccc2n1Cc1ccc(F)cc1,5.6µM*,-11%,-8%,-22%[57.5 µM]
Cc1ccc(Cl)cc1-n1ncc2c(NC3CCCCCC3)ncnc21,4.5µM*,nt,-28%,-86%
CN(c1ncc(C(F)(F)F)cc1Cl)N1C(=O)c2cccc(N)c2C1=O,3.2µM*,7%,45%,-22%
OC[C@@H]1O[C@](CO)(O[C@H]2O[C@H](CO)[C@@H](O)[C@H](O)[C@H]2O)[C@H](O)[C@H]1O,nt,-4%,nt,nt
COc1ccccc1NC(=O)CSc1nnc(C2CCCCC2)n1C,-21%,11%,3%,i
CCN(CC(O)COCc1ccc(Cl)cc1)C1CCCCC1 (configuration not stated),-40%,0%,19%,i
CN1CCN(c2nc(C#N)cc(-c3ccccc3)n2)CC1,13µM*,0%,-13%,-23%
